About 83,000 compounds went through this panel and 20% of them were active in at least one assay; those are over-represented in the sample as a whole.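 Method: cells in 96-well plates; compound added at one concentration; 48 h incubation; percent growth measured; values under 10 scored active.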 Values without a mark were called inactive. Activity calls are given as the source filed them.

The test system of one experiment is RXF 393 renal. The experiment in a line: NCI-60 one-dose screen, 48 h (100 = growth as untreated, 0 = no growth, -100 = all killed). To be noted: 10 µM unless noted.
Consider `Cc1cc(N(CCCl)CCCl)ccc1C=Nc1ccccc1-c1ccccc1`, for which the growth is 45.5%. On the same count and under the same terms, the same measure for `CCn1cnc2c(Nc3cccc(Cl)c3)nc(N[C@@H]3CCCC[C@@H]3N)nc21`: -44.5% (active); for `CC12CCC3C(CCC4=CC(=O)CCC43CF)C1CCC2=O` (centres undefined): 67.7%. Still for that read-out and setting: the same measure for `C=CC12CCN(CC1)C(C(O)c1ccnc3ccc(OC)cc13)C2` (centres undefined): 45.9%; for `COc1cc([C@@H]2c3cc4c(cc3[C@H](OC(C)=O)[C@H]3COC(=O)[C@H]23)OCO4)cc(OC)c1OC`: 54.9%; for `CC(=O)[O][Hg][O]C(C)=O`: 98.2%.

Take `O=C(CCCCCCC(=O)Nc1ccc(N(CCCl)CCCl)cc1)NO`: the growth is -4.05% (active).

Take `CC[C@H](C)[C@H](NC(=O)[C@H]1CCCCN1C)C(=O)N(C)[C@H](C[C@@H](OC(C)=O)c1nc(C(=O)NC23CC(C(=O)OC)(C2)C3)cs1)C(C)C`: the growth is 35.9%. On the same count and under the same terms, the figure for `COc1ccc(/C(C)=C(\c2ccc(OCCN3CCOCC3)cc2)c2ccc(OC(=O)Cc3ccccc3)cc2)cc1` is 111%; for `NC(=O)C(Br)c1ccccc1` (centres undefined) it is 104%. The same measure, in the same setting: the same measure for `O=C([O][Hg][CH2]C1OCCOC1[CH2][Hg][O]C(=O)c1ccccc1)c1ccccc1` (centres undefined): -90.1% (active); for `CN(C)CCCOc1ccc2c(c1)c(C(=O)C(=O)NCCO)cn2Cc1ccccc1`: 89.1%; for `C1CCC([PH+](C2CCCCC2)C2CCCCC2[PH+](C2CCCCC2)C2CCCCC2)CC1.O=C(C1[CH-]CCCC1)C1CCCC[N-]1.[Au]` (centres undefined): -95.2% (active). Same read-out and setting: the same measure for `C[Se]C(=O)c1ccccc1OC(C)=O`: 11.7%.

Regarding `CC(C)COC(C[N+](=O)[O-])C(Cl)(Cl)Cl` (centres undefined), the growth is 115%. Same read-out and setting: the same measure for `Oc1c(O)c(Cl)c(Cl)c(Cl)c1Cl`: 7.31% (active); for `NC(N)=N/N=C\c1c[nH]c2ccc(Br)cc12`: 99%. The same measure, in the same setting: the figure for `Brc1ccc2c(c1)c(-c1nc(-c3c[nH]c4ncccc34)cs1)cn2CCN1CCCCC1` is 60.4%; for `COc1ccc2c(c1)c(C1(O)CC(CSC#N)OC1=O)cn2C(=O)c1ccc(Cl)cc1` (centres undefined) it is 114%; for `COC(=O)[C@@H](C)C[C@H](Cc1ccccc1)NC(=O)c1nc([C@@H](C[C@H](C(C)C)N(C)C(=O)[C@@H](NC(=O)[C@H]2CCCCN2C)C(C)C)OC(C)=O)sc1C` it is 44.4%.

For `COc1ccc(-n2c(C)nc3cc(OC)c(OC)cc3c2=O)cc1OC`, the growth is 118%.

With `CC[S][Hg][Cl]`, the growth is 124%.

Take `COc1ccc(C2=CC(c3ccc(OC)c(OC)c3)c3c(c4ccccc4oc3=O)O2)cc1OC` (centres undefined): the growth was 33.2%. `COc1ccc(/C=C\c2cc(OC)c(OC)c(OC)c2)cc1OCC(=O)Nc1nc2ccc(OC(F)(F)F)cc2s1`: the growth was 26.4%. On the same count and under the same terms, the figure for `CCCCCCCCCCCCCCCCCC1OC[C@H](COC(=O)O[C@@H](C(=O)O[C@H]2C[C@@]3(O)[C@@H](OC(=O)c4ccccc4)[C@@H]4[C@]5(OC(C)=O)CO[C@@H]5C[C@H](O)[C@@]4(C)C(=O)[C@H](OC(C)=O)C(=C2C)C3(C)C)[C@@H](NC(=O)c2ccccc2)c2ccccc2)O1` (some centres undefined) is 65.2%; for `O=C(Nc1ccc(O)cc1)C(Cl)(Cl)Cl` it is 107%; for `CCOC(=O)[C@@H](C)C[C@H](Cc1ccccc1)NC(=O)c1nc([C@@H](C[C@H](C(C)C)N(C)C(=O)[C@@H](NC(=O)[C@H]2CCCCN2C)C(C)C)OC(C)=O)sc1CCOCc1ccccc1` it is -14.2% (active).

The next experiment has as its system SF-268 CNS. Described as above. To be noted: 10 µM unless noted.
In the case of `C=CC1=C[C@@H]2[C@@H]3O[C@]4(CC[C@H](O4)[C@@H](C)C[C@@H](O)C3=O)C[C@H](O)C3=NCC[C@@]32CC1`, the growth was -35.8% (active). The same measure, in the same setting: the figure for `Cc1cc(-c2nc3cc(F)ccc3[se]2)cc(F)c1N` is 101%; for `CN1CC(=O)N(O)C1(C)c1cccnc1` (centres undefined) it is 106%; for `O=C(Nc1ccncc1F)c1cn(CC2CC2)c2ccccc12` it is 105%. Regarding `COc1cccc2c1c(C(=O)C(=O)Nc1cc(C)no1)cn2Cc1ccc(F)cc1`, the growth was 64.3%. Same read-out and setting: the same measure for `CC(C)OC(=O)[C@H](C)NP(=O)(Oc1ccccc1)C1CCCN(O)C1=O` (some centres undefined): 93.9%; for `CC[C@@H]1[C@@H](C)O[C@@](O)([C@@H](C)[C@H](O)[C@H](C)[C@H]2OC(=O)/C=C/C=C/[C@H](C)[C@@H]([C@@H](C)[C@@H](O)[C@H](C)[C@@]3(O)C[C@@H](O[C@H]4C[C@@H](O)[C@H](O)C(C)O4)[C@H](CC)[C@@H](C)O3)OC(=O)/C=C/C=C/[C@@H]2C)C[C@H]1O[C@@H]1C[C@@H](O)[C@H](O)C(C)O1` (some centres undefined): -86.3% (active); for `CCOc1ccc(/C=C/[N+](=O)[O-])cc1`: 98.9%.

For the molecule `O=C1C2C(C(=O)[N]1[Hg][c]1ccccc1)C1(Cl)C(Cl)=C(Cl)C2(Cl)C1(Cl)Cl` (centres undefined), the growth was -66.4% (active).

For the molecule `COC(=O)[C@@H](C)C[C@H](Cc1ccc2ccccc2c1)NC(=O)c1csc([C@@H](C[C@H](C(C)C)N(C)C(=O)[C@@H](NC(=O)[C@H]2CCCCN2C)C(C)C)OC(C)=O)n1`, the growth is 29.4%. Turning to `Cc1cc(N(CCCl)CCCl)ccc1C=Nc1ccccc1-c1ccccc1`, the growth is 62.8%.

As for `CCn1cnc2c(Nc3cccc(Cl)c3)nc(N[C@@H]3CCCC[C@@H]3N)nc21`, the growth is 0.266% (active). `CC12CCC3C(CCC4=CC(=O)CCC43CF)C1CCC2=O` (centres undefined): the growth was 110%. For `C=CC12CCN(CC1)C(C(O)c1ccnc3ccc(OC)cc13)C2` (centres undefined), the growth was 83.7%. Still for that read-out and setting: the same measure for `COc1cc([C@@H]2c3cc4c(cc3[C@H](OC(C)=O)[C@H]3COC(=O)[C@H]23)OCO4)cc(OC)c1OC`: 37%. Still for that read-out and setting: the same measure for `CC(=O)[O][Hg][O]C(C)=O`: 96.6%; for `O=C(CCCCCCC(=O)Nc1ccc(N(CCCl)CCCl)cc1)NO`: 11.6%; for `CC[C@H](C)[C@H](NC(=O)[C@H]1CCCCN1C)C(=O)N(C)[C@H](C[C@@H](OC(C)=O)c1nc(C(=O)NC23CC(C(=O)OC)(C2)C3)cs1)C(C)C`: 23.2%. With `COc1ccc(/C(C)=C(\c2ccc(OCCN3CCOCC3)cc2)c2ccc(OC(=O)Cc3ccccc3)cc2)cc1`, the growth is 100%. For `NC(=O)C(Br)c1ccccc1` (centres undefined), the growth was 79.6%. As for `O=C([O][Hg][CH2]C1OCCOC1[CH2][Hg][O]C(=O)c1ccccc1)c1ccccc1` (centres undefined), the growth was 114%. Still for that read-out and setting: the figure for `CN(C)CCCOc1ccc2c(c1)c(C(=O)C(=O)NCCO)cn2Cc1ccccc1` is 97.7%; for `C1CCC([PH+](C2CCCCC2)C2CCCCC2[PH+](C2CCCCC2)C2CCCCC2)CC1.O=C(C1[CH-]CCCC1)C1CCCC[N-]1.[Au]` (centres undefined) it is -28.5% (active); for `C[Se]C(=O)c1ccccc1OC(C)=O` it is 18.3%. Same read-out and setting: the same measure for `CC(C)COC(C[N+](=O)[O-])C(Cl)(Cl)Cl` (centres undefined): 105%; for `Oc1c(O)c(Cl)c(Cl)c(Cl)c1Cl`: 24.2%; for `NC(N)=N/N=C\c1c[nH]c2ccc(Br)cc12`: 64.6%. On to `Brc1ccc2c(c1)c(-c1nc(-c3c[nH]c4ncccc34)cs1)cn2CCN1CCCCC1`, for which the growth is 75.9%.

With `COc1ccc2c(c1)c(C1(O)CC(CSC#N)OC1=O)cn2C(=O)c1ccc(Cl)cc1` (centres undefined), the growth was 106%.

As for `COC(=O)[C@@H](C)C[C@H](Cc1ccccc1)NC(=O)c1nc([C@@H](C[C@H](C(C)C)N(C)C(=O)[C@@H](NC(=O)[C@H]2CCCCN2C)C(C)C)OC(C)=O)sc1C`, the growth is 17.6%. Regarding `COc1ccc(-n2c(C)nc3cc(OC)c(OC)cc3c2=O)cc1OC`, the growth was 97.2%. The same measure, in the same setting: the figure for `CC[S][Hg][Cl]` is 103%; for `COc1ccc(C2=CC(c3ccc(OC)c(OC)c3)c3c(c4ccccc4oc3=O)O2)cc1OC` (centres undefined) it is 38.7%; for `COc1ccc(/C=C\c2cc(OC)c(OC)c(OC)c2)cc1OCC(=O)Nc1nc2ccc(OC(F)(F)F)cc2s1` it is 45.8%. Same read-out and setting: the same measure for `CCCCCCCCCCCCCCCCCC1OC[C@H](COC(=O)O[C@@H](C(=O)O[C@H]2C[C@@]3(O)[C@@H](OC(=O)c4ccccc4)[C@@H]4[C@]5(OC(C)=O)CO[C@@H]5C[C@H](O)[C@@]4(C)C(=O)[C@H](OC(C)=O)C(=C2C)C3(C)C)[C@@H](NC(=O)c2ccccc2)c2ccccc2)O1` (some centres undefined): 73.3%; for `O=C(Nc1ccc(O)cc1)C(Cl)(Cl)Cl`: 101%. In the case of `CCOC(=O)[C@@H](C)C[C@H](Cc1ccccc1)NC(=O)c1nc([C@@H](C[C@H](C(C)C)N(C)C(=O)[C@@H](NC(=O)[C@H]2CCCCN2C)C(C)C)OC(C)=O)sc1CCOCc1ccccc1`, the growth was -38% (active).

Source of the values: PubChem BioAssay (NCI).
